Compounds with a hit are over-represented: about 7.9% of the library has one in this group of screens.
LASV entry inh: qHTS for Inhibitors of binding or entry into cells for Lassa Virus; Lassa virus pseudotype entry inhibition, cell reporter; Potency, µM (series often up to 37.9 µM), hits mostly inhibitors; hit rate 1.2% among 300,000; AID 540256, 2011; calls by dose curve; tested in HEK293 cells; note: nearly all actives have a fitted effect of over 50% in size
MARV entry inh: qHTS for inhibitors of binding or entry into cells for Marburg Virus; AID 540276, 2011; Potency, µM (top dose mostly 37.8 µM), actives largely listed as inhibitors; hit rate 1.8% among 300,000; Marburg virus pseudotyped entry inhibition, cell reporter; calls by dose curve; tested in HEK293 cells
HCMV antiviral: qHTS Assay for inhibitors of the human cytomegalovirus (HCMV); AID 1259415, 2018; activity change, negative = inhibition, % at 57.5 µM; hit rate 4.5% among 410,000; HFF cells, HCMV-luciferase reporter, 72 h; stronger effect = lower value; in the data active = activity change below about -60%; inconclusive = no clear call, values can overlap the other calls; inactive = above about -39%
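Inhibition of viral replication was scored as loss of reporter luminescence in HFFs infected with HCMV-luciferase (MOI 1 PFU/cell) for 72 h; compounds tested at 2 doses, normalized to buffer and Salinomycin controls.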
HCV inh: qHTS Assay for Inhibitors of Hepatitis C Virus (HCV); Huh7.5.1 HCVcc-Cre infection, luciferase reporter, 44 h; Potency, µM (series often up to 41.8 µM), usual class: inhibitors; hit rate 3.4% among 340,000; active = well fitted inhibition curve with a large enough effect; inconclusive = small, poorly fitted or top-dose-only effect, or another doubt; inactive = no such curve, though single readings can be large or run the other way
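HCVcc-Cre virus at an moi near 0.5 was added right after compound to cells cultured 4 h from seeding (1,000 cells/well). Luciferase activity was determined 44 h later, 15 min after substrate addition at RT.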
FMDV inh: High Throughput Screening for Foot and Mouth Disease Virus Antivirals | FMDV antiviral cell-based qHTS | Potency, µM (series often up to 57.9 µM), actives largely listed as inhibitors | hit rate 1.2% among 410,000 | AID 1159524, 2015; calls by dose curve; tested in HEK293T cells; note: read-out not given here; nearly all actives have a fitted effect of over 45% in size
Each line names hits and unclear results; the compound was inactive in the other large screens; ! = not confirmed by another sample.

c1ccc(CNc2ncncc2-c2ccoc2)cc1	none (no result: LASV entry inh, MARV entry inh, HCMV antiviral, HCV inh)
Nc1c(C(=O)NCCC2=CCCCC2)sc2ccc(S(=O)(=O)N3CCCCC3)cc12	LASV entry inh inconclusive, MARV entry inh inconclusive
CCCC(=O)N1CCN(c2ccc(NC(=S)NC(=O)c3cccc(C)c3)cc2)CC1	LASV entry inh inconclusive, MARV entry inh inconclusive, HCMV antiviral inconclusive, HCV inh 7.1µM, FMDV inh 16µM
O=C1CC2(CCCCC2)CC(=O)N1CCc1ccccc1	none
CCN1CCc2nc3sc(C(=O)Nc4cccnc4Cl)c(N)c3cc2C1	HCMV antiviral inconclusive (no result: LASV entry inh, MARV entry inh)
Cc1cc2oc(=O)cc(CN3CCN(c4ccccc4)CC3)c2cc1Cl	none (no result: LASV entry inh, MARV entry inh, HCV inh)
CCOc1ccccc1NC(=O)Cn1ncc2c(=O)oc3ccc(C)cc3c21	LASV entry inh inconclusive (no result: HCV inh)
COc1cc(-c2cc(C)c3c(OC)ccc(OC)c3n2)cc2c1OCCN(C(=O)CCn1ccc(C)n1)C2	none (no result: LASV entry inh, MARV entry inh, HCMV antiviral, HCV inh)
Nn1c(SCC(=O)Nc2ccc(N3CCOCC3)cc2)nnc1-c1ccccc1F	none
CCc1ccc(NC(=O)C2=CC(c3cccs3)=NS(=O)(=O)N2C)cc1	HCMV antiviral -74.6!, HCV inh inconclusive
COc1ccc(OCCSc2nc(C)nc3ccccc23)cc1	LASV entry inh inconclusive, MARV entry inh inconclusive, HCMV antiviral -65, HCV inh inconclusive, FMDV inh inconclusive
COc1cc(CNCCCN2CCOCC2)cc(Cl)c1OCC(=O)NC(C)(C)C	MARV entry inh inconclusive, HCV inh inconclusive
Cc1nc2ccccc2n1CCc1nc2c3ccccc3nc(SCc3ccccc3F)n2n1	none (no result: MARV entry inh, HCV inh)
Cc1cccnc1Nc1nc(-c2ccccc2)cs1	HCV inh 16µM (no result: LASV entry inh, MARV entry inh)
C[C@@H]1NC(=O)/C(=C\c2ccccc2Br)NC1=O	LASV entry inh inconclusive, HCMV antiviral -102
CC(Nc1oc(-c2ccccc2)nc1C(C)(C)C)c1ccccc1 (stereo not drawn)	LASV entry inh inconclusive (no result: HCMV antiviral, HCV inh, FMDV inh)
Cc1cc(Br)ccc1SCC(=O)NCC(c1ccco1)N1CCCCC1 (stereo not drawn)	MARV entry inh inconclusive
Cc1cccc(CN2CCN(C3CN(CCc4ccccc4)S(=O)(=O)C3)CC2)c1 (stereo not drawn)	LASV entry inh inconclusive, HCMV antiviral -62.9 (no result: MARV entry inh, HCV inh)
CN1CCN(c2ccc(Nc3ccnc4cc(Cl)ccc34)cc2)CC1	LASV entry inh 2.5µM, MARV entry inh inconclusive, HCMV antiviral -83, HCV inh inconclusive
O=C(COC(=O)c1cc([N+](=O)[O-])ccc1N1CCOCC1)Nc1cccc(F)c1	HCV inh 13µM, FMDV inh 40µM (no result: LASV entry inh, MARV entry inh)
CCn1c(C)c(C(C)=O)c(NCc2ccccc2)nc1=S	HCMV antiviral -81
CCOc1ccc(N=C(NN)c2ccc3ccccc3n2)cc1	LASV entry inh inconclusive, MARV entry inh inconclusive, HCMV antiviral -68.6, HCV inh inconclusive, FMDV inh 8.91µM
O=C(COc1ccc(/C=N/NC(=O)CSCc2ccc([N+](=O)[O-])cc2)cc1)NCc1ccco1	LASV entry inh inconclusive, MARV entry inh 11µM, HCV inh inconclusive, FMDV inh inconclusive
Cc1cc(S(=O)(=O)N(Cc2cccs2)Cc2ccccc2F)ccc1-n1cnnn1	LASV entry inh inconclusive, MARV entry inh inconclusive, HCMV antiviral -64, HCV inh inconclusive
C=CCN1C(=O)[C@]2(OCCC=C[C@@H]2C)c2cc(OC)ccc21	none (no result: LASV entry inh, HCMV antiviral, HCV inh, FMDV inh)
CCOC(=O)c1c(-c2cccs2)csc1NC(=O)CN1CC(C)OC(C)C1 (stereo not drawn)	LASV entry inh inconclusive, MARV entry inh 11µM, HCV inh inconclusive, FMDV inh inconclusive
CN1CCN(c2ccc(C(=O)c3ccc(Br)cc3)cc2[N+](=O)[O-])CC1	MARV entry inh 7.9µM, HCMV antiviral -68, HCV inh 10µM, FMDV inh inconclusive
O=C(CCl)N(C1CCCC1)C1CCS(=O)(=O)C1 (stereo not drawn)	LASV entry inh inconclusive, MARV entry inh inconclusive, HCMV antiviral -83, HCV inh inconclusive
CC1CCN(CC(O)COC2CC(C)CCC2C(C)C)CC1 (stereo not drawn)	HCMV antiviral inconclusive (no result: LASV entry inh, MARV entry inh)
Oc1ccc(C[C@H]2CNCCN2CCC23CC4CC(CC(C4)C2)C3)cc1	HCV inh inconclusive (no result: LASV entry inh, MARV entry inh)
Cc1ccc(C(C(=O)NC(C)(C)C)N(CC2CCCO2)C(=O)c2csnn2)cc1 (stereo not drawn)	none
O=S(=O)(NCCc1csc2nc(-c3ccc(Cl)cc3)nn12)c1ccc(Oc2ccccc2)cc1	none (no result: MARV entry inh, HCV inh)
Cc1c(N=C2N=C(NC(=O)c3ccc(F)cc3)c3ccccc32)c(=O)n(-c2ccccc2)n1C	MARV entry inh inconclusive, FMDV inh 28µM
CC(NC(=S)Nc1ccc(F)cc1)c1ccccc1 (stereo not drawn)	HCMV antiviral inconclusive
Clc1cccc(Cl)c1NC1=NCCN1	MARV entry inh inconclusive (no result: HCMV antiviral, HCV inh)
Cc1nn(C)cc1CN1CCOc2ccc(C(C)(O)COc3ccccc3)cc2C1 (stereo not drawn)	none (no result: LASV entry inh, MARV entry inh, HCMV antiviral, HCV inh)
Cc1nn(-c2ccccc2)c2sc(C(=O)NCCN3CCOCC3)cc12	MARV entry inh inconclusive, HCV inh 2.2µM
c1ccc(N2CCN(c3ncnc4c3oc3ccccc34)CC2)cc1	MARV entry inh inconclusive, FMDV inh 35µM
CCc1ccc(C2=CC(c3cccc(Br)c3)n3nnnc3N2)cc1 (stereo not drawn)	HCMV antiviral -66.3 (no result: MARV entry inh, HCV inh)
COc1cccc(Cn2c(=O)c(C)nc3cnc(N(C)C)nc32)c1	none (no result: LASV entry inh, MARV entry inh, HCMV antiviral, HCV inh)
COc1cccc(-c2nn(C)c3sc(C(=O)N4CCN(c5ccccn5)CC4)cc23)c1	LASV entry inh inconclusive, MARV entry inh inconclusive, HCV inh 10µM, FMDV inh inconclusive (no result: HCMV antiviral)
COc1ccc(C(Nc2ccccn2)c2c(NC(=O)c3ccco3)sc(C)c2C)cc1 (stereo not drawn)	HCMV antiviral inconclusive, HCV inh inconclusive
COc1ccc(N2CCN(c3ccnc4cc(Cl)ccc34)CC2)cc1	HCMV antiviral inconclusive, HCV inh inconclusive, FMDV inh inconclusive
Cc1ccc(OCc2ccc(C(=O)NN)o2)c([N+](=O)[O-])c1	none (no result: LASV entry inh, MARV entry inh)
CCOC(=O)c1cc(C)n(CC2CCC(C(=O)Nc3ccc(C(C)=O)cc3)CC2)c1C (stereo not drawn)	FMDV inh inconclusive (no result: MARV entry inh, HCV inh)
CCC1CCc2sc(C(=O)OCC(=O)N(CCOC)c3c(N)n(Cc4ccccc4)c(=O)[nH]c3=O)cc2C1 (stereo not drawn)	HCV inh inconclusive
CCN1CCc2nc3sc(C(=O)Nc4cccc(Cl)c4C)c(N)c3cc2C1	MARV entry inh inconclusive, HCMV antiviral inconclusive, FMDV inh 14µM (no result: HCV inh)
CNc1nc(N)c([N+](=O)[O-])c(Nc2cccc(Cl)c2)n1	HCV inh 8.9µM (no result: LASV entry inh, MARV entry inh)
C=CCNc1nc(S(=O)Cc2ccc(C)cc2)nc2c1CCCC2 (stereo not drawn)	HCMV antiviral -98 (no result: LASV entry inh, MARV entry inh)

Source: PubChem BioAssay (National Center for Advancing Translational Sciences (NCATS))
